# Screens: PubChem BioAssay, National Center for Advancing Translational Sciences (NCATS)
# KB-3-1 tox – qHTS assay for MDR1-selective chemotherapeutics: Primary screen using the parental adenocarcinoma cell KB-3-1. KB-3-1 viability, CellTiter-Glo ATP luminescence, 72 h. Potency, µM (series often up to 46.1 µM), most hits filed as cytotoxic. 400,000 compounds, 1.4% hits; further: nearly all actives have a fitted effect of over 60% in size
#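 Using CellTiter-Glo luminescence, growth of non-resistant KB-3-1 adenocarcinoma cells is assessed 72 h after pin-tool compound addition at 37 °C. Normalized responses across the concentration series yield fitted curves.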
# HT1080 IDH1KD tx – qHTS for induction of synthetic lethality in tumor cells producing 2HG: qHTS for the HT-1080-IDH1KD cell line. HT-1080 IDH1 knockdown viability, ATP luminescence, 48 h. Potency, µM (top dose mostly 46.1 µM), without a hit: top-dose activity, negative = toxicity, most hits filed as cytotoxic. 360,000 compounds, 2% hits. AID 686971, 2013;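 further: 0% = DMSO wells and -100% = cell-free medium wells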
#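 IDH1KD HT-1080 cells, 750/well, RPMI + 5% FBS; compound pinned after 2 h settling; 48 h, 37 °C; CellTiter-Glo luminescence; % activity normalised to DMSO and no-cell wells; curves fitted, classed by r2 and efficacy.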
# TDP1 cell CPT – qHTS for Inhibitors of human tyrosyl-DNA phosphodiesterase 1 (TDP1): qHTS in cells in presence of CPT | Potency, µM (doses to about 46.2 µM), inactives show top-dose activity change, negative = growth inhibition, actives largely listed as inhibitors | chicken DT40 Tdp1-/-;hTDP1 cells + 20 nM CPT, ATP luminescence, 48 h | 420,000 compounds, 12% hits; further: nearly all actives have a fitted effect of over 55% in size
#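 Chicken DT40 Tdp1-/- cells complemented with human TDP1, 400 cells/well, exposed to compounds plus 20 nM camptothecin for at least 48 h at 37 C; viability read as ATP content by CellTiter-Glo luminescence.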
# KB-V1 MDR tox – qHTS assay for MDR1-selective chemotherapeutics: Primary screen using the drug-selected MDR subline cells KB-V1. KB-V1 MDR cells viability, CellTiter-Glo, 72 h. Potency, µM (series often up to 46.1 µM), hits mostly cytotoxic. 400,000 compounds, 3.4% hits; further: nearly all actives have a fitted effect of over 60% in size
#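 qHTS viability screen in drug-selected KB-V1 MDR cells: 72 h compound treatment at 37 degrees C, ATP luminescence end point.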
# HT1080NT lethal – qHTS for induction of synthetic lethality in tumor cells producing 2HG: qHTS for the HT-1080-NT fibrosarcoma cell line. HT-1080-NT fibrosarcoma viability, CellTiter-Glo ATP luminescence, 48 h. Potency, µM (series often up to 46.1 µM), without a hit: top-dose activity, negative = less viability, hits mostly cytotoxic. 360,000 compounds, 1.6% hits;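 further: NT is the 2HG producing partner of a matched IDH1 knockdown line; 0% = DMSO-treated cells and -100% = media-only wells without cells; nearly all actives have a fitted effect of over 55% in size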
#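 Viability by CellTiter-Glo luminescence after 48 h compound exposure at 37C of HT-1080-NT cells (750/well, RPMI, 5% FBS). % activity scaled between DMSO wells and medium-only wells, then curve-fitted and categorized by curve class.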
# DT40 TDP1 no CPT – qHTS for Inhibitors of human tyrosyl-DNA phosphodiesterase 1 (TDP1): qHTS in cells in absence of CPT; DT40 Tdp1-/- hTDP1 cells, no CPT, ATP luminescence, 48 h; Potency, µM (doses to about 46.2 µM), inactives show top-dose activity change, negative = growth inhibition, hits mostly inhibitors; 420,000 compounds, 15% hits; AID 686978, 2013; further: nearly all actives have a fitted effect of over 55% in size
#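 Chicken DT40 Tdp1-/- cells complemented with human TDP1, screened without camptothecin (DMSO vehicle only), 400 cells/well. Compounds pin-transferred, cells incubated at 37 °C for at least 48 hr. Growth read as ATP-dependent luminescence (CellTiter-Glo, 30 min at RT).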
# * = called active by the depositor; i = inactive; ? = inconclusive; / = no result given; [ ] = another dose, or the depositor's remark. In the library only some 19% were active in any assay of this set; here they are far more common. The call rests on the fitted dose curve; in most records, active means well fitted curve in the direction sought with a large enough effect; inconclusive means small, poorly fitted or top-dose-only effect, or another doubt; inactive means no such curve, though single readings can be large; an effect the other way counts as inactive or inconclusive. Unless noted, on the % scale 0 is the no-effect control and ±100 the full control effect; potency means the concentration at half of the fitted maximal effect.
SMILES,KB-3-1 tox,HT1080 IDH1KD tx,TDP1 cell CPT,KB-V1 MDR tox,HT1080NT lethal,DT40 TDP1 no CPT
O=C(Nc1ccncc1)c1ccc(Cl)c(Cl)c1,i,-14.9%,-22.4%,i,-3.1%,11.6µM*
COc1ccc([N+](=O)[O-])cc1NC(=O)C(C)Sc1nc(C)c(C)c(C)n1 (stereo not drawn),i,-6.2%,?,i,-15.0%,23.1µM*
CCc1ccc(-c2cn3c(n2)sc2cc(C(=O)NCCc4ccc(OC)cc4OC)ccc23)cc1,/,/,23.1µM*,/,/,16.4µM*
Cc1cccc(-c2nc3c(c(SCC(=O)N(C)C)n2)CCCC3)c1,i,16.2%,?,?,7.2%,16.4µM*
O=C(c1cccc([N+](=O)[O-])c1)c1ccccn1,i,2.4%,-0.1%,i,24.2%,-0.4%
CCOC(=O)C1=C(Cn2cnc3ccccc32)NC(=O)NC1c1cc(C)ccc1C (stereo not drawn),i,?,25.9µM*,?,?,23.1µM*
CCOc1ccccc1N1CCN(C(=O)CCCc2nc3ccccc3s2)CC1,i,1.2%,?,i,0.5%,16.4µM*
Cc1ccc(-n2nnnc2SCC(=O)Nc2cccnc2Cl)cc1,i,-14.5%,-12.2%,i,-5.2%,?
CCOc1ccccc1CNc1ccc(O)cc1,?,?,16.4µM*,i,23.1µM*,?
CCC(=O)N1CCc2cc(Br)cc(S(=O)(=O)N3CCCC(C(=O)Nc4ccc(C(C)C)cc4)C3)c21 (stereo not drawn),i,/,-26.1%,i,/,?
CN(C)S(=O)(=O)c1cccc(C(=O)OCC(=O)Nc2sccc2C(N)=O)c1,i,-7.9%,14.6µM*,i,-19.5%,20.6µM*
CCC1CN(CCNC(=O)c2scc3c2OCCO3)Cc2cc(OC)ccc2O1 (stereo not drawn),/,/,4.8%[9.04 µM],/,/,?
COc1cc(/C=C/C2=NC(=O)C(C)(C)O2)ccc1O,i,-25.1%,?,i,12.4%,-12.4%
Fc1ccc(COc2ccc(C(=S)N3CCCC3)cc2)cc1,i,-4.1%,-0.1%,i,-2.6%,?
C/C(=N\NC(=O)COc1ccccc1[N+](=O)[O-])c1cccs1,i,?,-22.6%,?,0.5%,?
Cc1cc(C(C)(C)C)oc1C(=O)N(CC(=O)NC1CCCC1)c1cccc(C(F)(F)F)c1,i,?,18.4µM*,?,?,?
C=CCN(c1ccccc1)S(=O)(=O)c1cccc(C(=O)NCC(c2ccccc2OC)N2CCCC2)c1 (stereo not drawn),i,?,18.4µM*,i,23.1µM*,18.4µM*
CN(C)S(=O)(=O)c1cccc(NC(=O)CC23CC4CC(CC(C4)C2)C3)c1,i,-13.6%,23.1µM*,i,-7.7%,20.6µM*
CCn1c(Cc2cccc3ccccc23)nnc1SCC(=O)Nc1nccs1,i,3.0%[9.24 µM],?,18.4µM*,-10.1%,?
COC(=O)[C@@]1(Cc2ccc(F)cc2)[C@H]2c3cc(C(=O)N(C)C)n(Cc4ccccc4)c3C[C@H]2CN1C(=O)c1ccccc1,i,-9.3%,5.17µM*,i,?,20.6µM*
CCOC(=O)c1ccc(N2CCN(c3cccc(Cl)c3)CC2)c(NC(=O)Nc2ccc(OC)cc2OC)c1,/,/,-15.7%,/,/,-10.2%
COc1ccc(C(=O)NCc2ccncc2)cc1S(=O)(=O)N1CCOCC1,/,-1.4%,-12.2%,/,-2.0%,-4.1%
CC(=O)Nc1c(C)ccc(S(N)(=O)=O)c1C,i,20.7%,-18.8%,?,10.6%,12.3%
CCN(CC)S(=O)(=O)c1ccc(N2CCOCC2)c(NC(=O)c2cccc3c(=O)c(C)c(-c4ccccc4)oc23)c1,i,1.6%,5.8µM*,20.6µM*,-18.6%,9.2µM*
Cc1nnc2ccc(N3CCCCC3)nn12,i,17.2%,27.4%,i,11.8%,-6.2%
SMILES,KB-3-1 tox,HT1080 IDH1KD tx,TDP1 cell CPT,KB-V1 MDR tox,HT1080NT lethal,DT40 TDP1 no CPT
Cc1ccc(NC(=O)Cc2c(Cl)cccc2Cl)cc1S(=O)(=O)N(C)C,i,?,?,?,-8.2%,16.4µM*
Cc1cc(C)c(NC(=O)Cn2c(=O)n(Cc3ccc4c(c3)OCO4)c(=O)c3ccc(C(=O)NC4CCCCC4)cc32)c(C)c1,i,/,-2.6%,?,/,5.1%
CC1CCCCC1NC(=O)CCCn1c(=S)[nH]c2ccccc2c1=O (stereo not drawn),i,-22.8%,-18.3%,i,-6.0%,-21.1%
NS(=O)(=O)c1ccc(-c2ccc(/C=C3\SC(=S)N(C4CCS(=O)(=O)C4)C3=O)o2)cc1 (stereo not drawn),?,5.5%,?,i,0.2%,?
O=C(C[C@@H]1C/C=C\C[C@H](Cc2ccc(F)cc2)C(=O)OC[C@H]2CCCN2C1=O)N[C@H](CO)Cc1ccccc1,i,1.3%,13µM*,i,10.6%,14.6µM*
CCC(=O)NC(c1cccs1)c1cc(Cl)c2cccnc2c1O (stereo not drawn),i,?,4.61µM*,i,?,3.26µM*
Oc1ccc(Cl)cc1-c1cc(C(F)(F)C(F)F)nc(-c2ccccc2)n1,i,-4.3%,29.1µM*,i,1.5%,16.4µM*
COc1ccc(-c2nc3c(c(=O)[nH]c(=O)n3Cc3ccccc3)n2CCO)cc1,i,-17.1%,2.1%,i,?,-9.0%
CC(NC(=O)c1cccs1)c1nnc(SCc2ccc(Cl)cc2Cl)n1C (stereo not drawn),i,-1.2%,?,i,4.8%,16.4µM*
CC(OC(=O)Cn1cnc2c1c(=O)n(C)c(=O)n2C)C(=O)NC1CCCCC1C (stereo not drawn),i,5.3%,8.8%,i,5.0%,10.2%
CC(=O)Nc1ccc(S(=O)(=O)Nc2ccc3c(c2)CCC3)cc1,i,-24.8%,-75.1%,i,-12.0%,13µM*
COc1ccc(CNC(=O)c2ccc3c(Cl)c4c(nc3c2)CCCC4)c(OC)c1,i,/,?,i,/,23.1µM*
CCC(C)CCN1C(Nc2ccccc2)=NC[C@@H]1C (stereo partly drawn),i,8.0%,?,?,0.3%,11.6µM*
CN1CCN(C(CNC(=O)C(=O)NC2CCCC2)c2ccc(F)cc2)CC1 (stereo not drawn),i,6.4%,-1.2%,i,14.1%,2.9%
COc1ccc(-c2nn3c(=O)cc(CN4CCN(C(=O)/C=C/c5ccccc5)CC4)nc3s2)cc1,i,/,-10.5%,i,/,?
COc1ccc(Cn2c(=O)[nH]c3cc(C(=O)N4CCN(c5ccccc5OC)CC4)ccc3c2=O)cc1,20.6µM*,-19.0%,?,?,?,23.1µM*
